Among all 69,000 compounds or so, about 950 (1.4%) showed an effect of 50% or more. What follows is part of a selection rich in strong results, with near analogues and random picks from the rest.
System: Mycobacterium tuberculosis
Test: Cornell M. t heat shock assay; note: in the data most compounds retested in dose-response had high values
Format: functional, organism-based
Set-up: dose or concentration left out as unconfirmed

| SMILES | Percent Effect [%] |
| --- | --- |
| CCCNC(=O)CCC(=O)N1CCC(c2noc3cc(F)ccc23)CC1 | 9.612 |
| Cc1nc2cc(O)nn2c(C)c1CCC(=O)NCCCC(C)C | -0.01064 |
| COCC(=O)N1CCC2(CC1)CNc1ccc(F)cc12.O=C(O)C(F)(F)F | -6.982 |
| Clc1ccccc1-c1nc(CNCCn2cccn2)cs1 | 54.38 |
| O=C([C@@H]1CCCO1)N1CCOCC2(CCN(Cc3cccnc3)C2)C1 (stereo partly specified) | 51.35 |
| COc1cc(COCC2CCN(Cc3ccccn3)CC2)cc(OC)c1.O=C(O)C(=O)O | -10.83 |
| Cc1cccc(C(=O)N2C[C@@H]3COC[C@@H](CC(=O)N4CCCC4)[C@@H]3C2)n1.O=C(O)C(F)(F)F | -12.77 |
| Cc1ccc(CNCCC(O)(c2nccn2C)C(F)(F)F)o1 (stereo unspecified) | -16.27 |
| O=C(O)C(F)(F)F.O=C1N(CC2CC2)CCC12CCCN(c1ncc(F)cn1)C2 (stereo unspecified) | 23.17 |
| O=C1N(Cc2ccc(F)c(F)c2)CCCC12CCN(C1CCSCC1)C2 (stereo unspecified) | 39.79 |
| CCc1cc(N(C)Cc2cc[nH]n2)n2nc(C)c(C)c2n1 | 19.05 |
| CCS(=O)(=O)N1CC[C@H]2CO[C@H](CN(C)C)[C@H]2C1.O=C(O)C(F)(F)F | -39.84 |
| CCNC(=O)NCc1nn(CCN2CCCC2)c(=O)c2ccccc12 | 41.46 |
| CO[C@@H]1CCN(Cc2ccoc2)C[C@@H]1Cc1ccccc1.O=C(O)C(F)(F)F | 28.11 |
| c1cnn(CCNCCCOc2ccc3c(c2)OCO3)c1 | 0.6427 |
| Cl.Clc1ccc(-c2ccc(C3CNCCO3)nc2)cc1 (stereo unspecified) | 2.375 |
| Cc1nc(C)n(CC2CCCCN2Cc2ncc(C(C)(C)C)o2)n1 (stereo unspecified) | -15.1 |
| CC[C@@H]1N(Cc2ccc(C)s2)CCC[C@]12CCC(=O)N2C.O=C(O)C(F)(F)F | 1.978 |
| Fc1cnc(N2CCCC3(COCCN(c4nccs4)C3)C2)nc1.O=C(O)C(F)(F)F.O=C(O)C(F)(F)F (stereo unspecified) | 4.049 |
| CNC(=O)NC(=O)CN1CCN(CC2CC2)c2ccccc21 | 34.37 |
| Cn1ccnc1CN1CC[C@H]2CO[C@H](CNc3ncccn3)[C@H]2C1.O=C(O)C(F)(F)F.O=C(O)C(F)(F)F.O=C(O)C(F)(F)F | -17.85 |
| Fc1cccc(N2C[C@H]3CCN(c4cccnc4)C[C@H]3C2)c1.O=C(O)C(F)(F)F | 98.87 |
| Cc1ncc(CN(C)Cc2nc3cc(Cl)ccc3n2C)s1 | 61.31 |

| SMILES | Percent Effect [%] |
| --- | --- |
| CCOc1ccccc1C(N)CC(C)C (stereo unspecified) | 6.467 |
| COCCN1C[C@@H]2[C@@H](OC)CCN(Cc3ccsc3)[C@@H]2C1.O=C(O)C(F)(F)F.O=C(O)C(F)(F)F | -56.24 |
| O=C(O)C(F)(F)F.O=C1CC(c2ccccc2)C2(CCN(Cc3nccs3)CC2)N1 (stereo unspecified) | -1.259 |
| CCCC(O)CN1CC(C)(C)CN(C(=O)CCc2ccccc2)CC1=O (stereo unspecified) | 10.24 |
| CN(C)CC1CN(Cc2cccc(C#N)c2)Cc2nccn2C1.O=C(O)C(F)(F)F.O=C(O)C(F)(F)F (stereo unspecified) | -5.749 |
| CCC(C)(C)NC(=O)c1ncn2c1CN(C)S(=O)(=O)c1ccccc1-2.O=C(O)C(F)(F)F | -13.28 |
| CN(C)c1cccc(CNC(=O)Nc2ccc3[nH]nnc3c2)n1 | -8.207 |
| COc1ccc(CN2CCN(c3ncc(Cl)cn3)CC2)cc1 | -15.93 |
| Fc1cnc(N2CCCC3(CN(Cc4ccncc4)CCO3)C2)nc1.O=C(O)C(F)(F)F.O=C(O)C(F)(F)F (stereo unspecified) | 10.78 |
| CN1CCOC(CNCc2csc(C3CCCCC3)n2)C1 (stereo unspecified) | -18.06 |
| Cc1noc(C)c1CN1CCc2ncnc(-c3cccnc3)c2CC1.O=C(O)C(F)(F)F.O=C(O)C(F)(F)F | 12.88 |
| CNC(=O)[C@@H]1C[C@H]2CN(Cc3nccs3)C[C@H]2N1C.O=C(O)C(F)(F)F.O=C(O)C(F)(F)F | -19.94 |
| O=C(O)C(F)(F)F.c1ccn(Cc2nnc3n2CCCN(Cc2ccoc2)C3)c1 | -15.36 |
| Oc1nc(N2CCOCC2)nc2c1CCN(Cc1cccc(F)c1)CC2 | -9.224 |
| O=C(N1CCCC1)N1CC[C@H]2[C@H]1CCN2c1ncccn1.O=C(O)C(F)(F)F | -10.67 |
| Fc1cccc(Cl)c1CNCCCOc1ccccn1 | -11.57 |
| O=C(O)C(F)(F)F.O=C(c1ccco1)N1CCCC2(CCN(c3nncs3)C2)C1 (stereo unspecified) | 42.37 |
| O=C(O)C(F)(F)F.O=C(O)C(F)(F)F.c1cnn(CCCO[C@@H]2CN(C3CCOCC3)[C@@H]3CCCO[C@@H]32)c1 | -22.39 |
| Cc1cccc(C2(O)CCN(Cc3ccccc3N3CCCC3)CC2)c1 | 106 |
| CSCCC1c2nc[nH]c2CCN1Cc1ccccc1C(F)(F)F (stereo unspecified) | -11.51 |
| COc1ccc(NC(=O)Cn2nc(C)c(C)cc2=O)cc1OC | 2.159 |
| Cc1noc(NC(=O)c2cccc(Br)c2)n1 | 106.8 |
| Cc1cc2n(n1)CC(CNC1CCN(Cc3ccccc3C)CC1)CN2 (stereo unspecified) | 13.82 |

| SMILES | Percent Effect [%] |
| --- | --- |
| CNC(=O)CN1CC[C@H]2CN(C(=O)c3ccccc3F)C[C@H]2C1.O=C(O)C(F)(F)F | -22.98 |
| CSCCC1c2nc[nH]c2CCN1Cc1cc(Cl)ccc1O (stereo unspecified) | 106.2 |
| CCCC1CN(CC(C)C)C(=O)c2cccnc2O1 (stereo unspecified) | -5.035 |
| COCCNc1nc2c(c(NCc3ccncc3)n1)CCNCC2 | -8.417 |
| CCn1ncc2c1CN(CCc1cccc(Cl)c1)CC2COC.O=C(O)C(F)(F)F.O=C(O)C(F)(F)F (stereo unspecified) | -10.95 |
| CCN1Cc2cc(OC)ccc2N(CC(C)(C)O)CCC1=O | -11.62 |
| Cc1ccsc1CN1CCc2nc3ccsc3c(=O)n2CC1.Cl | 3.746 |
| Cc1cc(NC(=O)C(C)C)n(-c2nc(C)c(C)c(=O)[nH]2)n1 | 104.4 |
| O=C1CCCN1CCN1CCCC(c2ccn[nH]2)C1 (stereo unspecified) | 4.433 |
| Cc1cccc(-c2ncc(CNC(C)Cc3ncccc3C)cn2)c1 (stereo unspecified) | 1.404 |
| Cc1cnc(CNC(=O)[C@@]23CCO[C@@H]2CCN(c2ncccn2)C3)cn1 | 39.63 |
| Cn1ncc2c1CN(Cc1ccccc1F)CC2COCC1CC1.O=C(O)C(F)(F)F.O=C(O)C(F)(F)F (stereo unspecified) | 103.1 |
| CN(Cc1cncnc1)[C@@H]1CN(C(=O)c2ccco2)[C@@H]2CCCO[C@H]12.O=C(O)C(F)(F)F | 50.13 |
| Fc1ccc(-c2n[nH]cc2CNCCn2cccn2)cc1 | 11.69 |
| COc1cc(CNCC(O)c2ccc(C)cc2)cc2c1OCO2.Cl (stereo unspecified) | -8.52 |
| CCC1=N[C@@]2(CC[C@@H]3CN(CC4CC4)C[C@@H]32)C(=O)N1C.O=C(O)C(F)(F)F | 5.845 |
| CC1CCN(CCCNC(=O)NC(C)c2nncn2C)CC1 (stereo unspecified) | 68.75 |
| CCOC(=O)Cc1csc(NC(=O)c2cc(=O)c(OC)c[nH]2)n1 | 26.29 |
| CC(C)CN1Cc2nc(N3CCCC3)ncc2C1=O | -13.83 |
| N[C@@H]1CCC[C@@H](Oc2ccc(F)cc2Oc2cccc(F)c2)[C@@H]1O | 1.479 |
| O=C(O)C(F)(F)F.O=C(O)C(F)(F)F.O=C(O)CN1CCC(F)(F)C2(CCN(c3ccccc3)C2)C1 (stereo unspecified) | 100.8 |
| CCCC(=O)N(CCCN1CCOCC1)c1nc2c(C)ccc(Cl)c2s1.Cl | 99.14 |
| CC(C)N(C)Cc1cnc2n1CCN(Cc1ccco1)C2.O=C(O)C(F)(F)F.O=C(O)C(F)(F)F | -12.15 |

| SMILES | Percent Effect [%] |
| --- | --- |
| CN(C)[C@H]1CCN(c2ccnc(C(=O)NCc3ccco3)c2)C1 | 19.62 |
| CC(C)NC(=O)CCC(=O)N1CCC(c2noc3cc(F)ccc23)CC1 | 74.12 |
| Cc1cc(C2CCC2)nc(N2CCC3(CCNC(=O)CC3)CC2)n1 | 9.358 |
| COCCNC(=O)C(C)N1CCN(C)CC1.O=C(O)C(=O)O (stereo unspecified) | 1.358 |
| Cc1nc2c(c(NCc3cc4ccccc4s3)n1)CCNCC2 | -9.753 |
| CN(C)Cc1cc(=O)n2c(n1)CN(CC1CC1)CCC2 | -15.16 |
| Cc1cc(C)c(CNC(=O)NCCNc2cnccn2)c(=O)[nH]1 | -7.276 |
| CCCc1nc(N2CCCC(CCOC)C2)c2cnn(C)c2n1 (stereo unspecified) | -22.83 |
| CCCc1ccc(N2CCN(Cc3nc4ccccc4n3C)CC2)cc1 | 103 |
| COc1ccc(C(C)N(C)Cc2c(C3CC3)[nH]c3ncccc23)cc1.Cl (stereo unspecified) | -15.93 |
| CN(C)S(=O)(=O)c1ccc(-c2nc(C#N)c(NC(C)(C)C)o2)o1.Cl | 74.72 |
| CCn1ccnc1CNCC1CCCN1c1cccnn1 (stereo unspecified) | 2.735 |
| Cc1ccc(Cl)cc1N1CCC(CNC(=O)Cn2cccn2)C1 (stereo unspecified) | 6.122 |
| Cc1ccc(C2CCCCCN2Cc2cn(C)nc2C)s1 (stereo unspecified) | 11.6 |
| NC(=O)c1ccc(CNC(=O)Nc2cn[nH]c2)cc1 | -17.84 |
| CC(C)(C)c1coc([C@@H]2COCCN2Cc2c[nH]c3ccccc23)n1 | 25.07 |
| c1cnnc(N2CCCC2CNCc2nc(C3CC3)no2)c1 (stereo unspecified) | 52.74 |
| CC(NCCCN1CCCC1=O)c1cc(Br)ccc1F (stereo unspecified) | 13.95 |
| O=S(=O)(Cc1nc(C2CC2)no1)c1cc(F)ccc1F | 12.65 |
| Cc1cc(C(=O)N2CCN(c3nc4c(F)cccc4s3)CC2)no1 | 70.89 |
| COc1nn(C)c2c1CCCN(C(=O)c1cccc3cccnc13)C2.O=C(O)C(F)(F)F | -1.629 |
| COCCN1CCCC1c1nccnc1Nc1nccs1 (stereo unspecified) | -9.826 |

From ChEMBL document CHEMBL3988442, “University of Dundee, Small-Polar-MMV Screening Library” (2021)
